Measured values as given in ChEMBL document CHEMBL3988442, “University of Dundee, Small-Polar-MMV Screening Library” (2021).

target: AMP-activated protein kinase, AMPK (Homo sapiens) (UniProt P54646+O43741+P54619+Q9UGJ0+Q9Y478+Q13131+Q9UGI9); assay: AMP-dependent Kinase enzyme assay. An in vitro enzyme assay that detects ADP turnover that is directly proportional to AMPK activity. This uses naive AMPK that is activated during the assay with MK-8722; format: functional; parameters: scale not given: direction of the effect not stated beside the values; details: 30 µM

| Structure (SMILES) | Percent Effect |
| --- | --- |
| CN(CCc1ccncc1)CCc1nccs1 | 1.48% |
| CNC(=O)c1ccc(CN(C(C)C)C(C)C)o1 | -7.38% |
| CN1C[C@]2(CC[C@@H](C(=O)N3CCOCC3)CC2)Oc2ccccc2C1=O | 11.1% |
| COc1c(C)cnc(CN2CCn3c(nnc3C3CC3)C2)c1C | 8.46% |
| CCc1nc2n(n1)CC(NCc1nc3ccccc3nc1C)CC2 (centres undefined) | -2.35% |
| CN(Cc1ccc(C#N)cc1)C(=O)c1ccn(C)c(=O)c1 | 5.01% |
| CCN(CC)c1nc2sc(C(=O)N3CCNC(=O)C3)cc2s1 | 3.77% |
| CN(CCc1ccccc1)c1cnn(CC2COCCO2)c(=O)c1 (centres undefined) | 8.71% |
| Cc1ccc(C2(O)CCN(C(=O)Cn3cc(C)c(=O)[nH]c3=O)CC2)nc1 | 7.31% |
| N#Cc1ccc(SCCC(=O)O)cc1 | 6.5% |
| CNc1ncc(C(=O)N2CCCC(CO)(CCCOC)C2)cn1 (centres undefined) | 5.91% |
| CN(CC(=O)NCC1CCCCC1)S(=O)(=O)c1cccnc1 | -4.46% |
| Cc1nc2c(c(N[C@@H](CO)C(N)=O)n1)Cc1ccccc1OC2 | -0.406% |
| CC(C)(C)CN(CCC#N)C(=O)Nc1cccc(N2CCNC2=O)c1 | -2.8% |
| CC(=O)N1CCCC1CCc1ccc(Cl)nn1 (centres undefined) | 12.8% |
| Cc1nn(C)cc1NC(=O)CN1CCN(C2CCCC2)C(=O)C1 | 16.5% |
| Cc1noc(C)c1C(=O)N(C)C(C)c1cccnc1 (centres undefined) | -4.48% |
| O=C(NCCCNc1cccnc1)c1ccc2nccn2c1 | -8.67% |
| CCOCCN1CCN(c2ccc(C#N)cn2)CC1 | 1.16% |
| COc1coc(CN2CCCC3(CCC(=O)N(CC4CC4)C3)C2)cc1=O (centres undefined) | 8.74% |

| Structure (SMILES) | Percent Effect |
| --- | --- |
| Cc1nc(CN(C)Cc2csc(-c3cccs3)n2)co1 | 10.3% |
| COCCCN1CC2(CCN(C(=O)c3ccc(=O)n(C)c3)CC2)CC1=O | 9.31% |
| CCC(NC(=O)C(C)C)c1ccccc1C (centres undefined) | 8.49% |
| Cc1cc(NC(=O)NCCO)nn1-c1ccc(Cl)cc1Cl | -2.67% |
| COc1ccc(Cl)cc1-n1nc(C2CCCC2)nc1Cn1cnnn1 | -6.62% |
| Cc1nc2c(c(NC(C)c3nnn[nH]3)n1)Cc1ccccc1OC2 (centres undefined) | -6.31% |
| CCc1ccc(CN2CCOC(Cc3cccc(F)c3)C2)nc1 (centres undefined) | 5.27% |
| Cc1c(C(=O)NCCC(=O)N2CCCC2)cccc1-c1ccccn1 | 13.9% |
| N#Cc1ccc(Cl)cc1NCC1CCOC1 (centres undefined) | 5.95% |
| CN1CCC(Nc2ccc(F)cc2OCC(F)(F)F)C1=O (centres undefined) | -16.7% |
| CNCc1cn(C2CCN(C(=O)NCc3ccco3)CC2)nn1 | 0.812% |
| N#CC1(NC(=O)CN2CCc3c(ncn3C3CC3)C2)CCCC1 | -7.46% |
| CC(=O)c1cnc(NCCCN2CCOCC2)nc1C | -7.41% |
| CC1CC(NS(=O)(=O)c2ccc(C(F)(F)F)nc2)C1 (centres undefined) | 19.9% |
| COc1ccc(Cn2c(CCc3c(C)n[nH]c3C)n[nH]c2=O)cc1 | -3.53% |
| Cc1nc(CCN(C)C(=O)CN2CCCCCC2)no1 | 1.14% |
| CC(C)c1cc(C(=O)NCCc2nc(-c3cccnc3)n[nH]2)[nH]n1 | 57.4% |
| COc1ccc(CCCN(C)C(=O)c2cc(C(C)=O)c[nH]2)cc1OC | -2.16% |
| Cc1csc(C(=O)N2CC(S(=O)(=O)C3CCCCC3)C2)c1 | -2.28% |
